From PubChem BioAssay
DT40 TDP1 CPT – growth inhibition of DT40 Tdp1-/-;hTDP1 cells with camptothecin (screen for TDP1 inhibitors); chicken DT40 Tdp1-/-;hTDP1 cells + 20 nM CPT, ATP luminescence, 48 h; Potency, µM (titrated, usually from 46.2 µM), most hits filed as inhibitors; 420,000 compounds, 12% hits; AID 686979; further: nearly all actives have a fitted effect of over 55% in size
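Chicken DT40 Tdp1-/- cells stably complemented with human TDP1 were seeded at 400 cells/well in medium containing 20 nM camptothecin, exposed to pin-transferred compounds, and grown at 37 °C for at least 48 hr. Viability was read as ATP luminescence.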
S-ASM inh – inhibitors of human secretory acid sphingomyelinase. 340,000 compounds, 0.006% hits. P17405. placental ASM, HMU-PC fluorogenic substrate, 60 min. AID 504937. Potency, µM (doses to about 57.5 µM), most hits filed as inhibitors
Target sequence (P17405 47-631 limits assumed): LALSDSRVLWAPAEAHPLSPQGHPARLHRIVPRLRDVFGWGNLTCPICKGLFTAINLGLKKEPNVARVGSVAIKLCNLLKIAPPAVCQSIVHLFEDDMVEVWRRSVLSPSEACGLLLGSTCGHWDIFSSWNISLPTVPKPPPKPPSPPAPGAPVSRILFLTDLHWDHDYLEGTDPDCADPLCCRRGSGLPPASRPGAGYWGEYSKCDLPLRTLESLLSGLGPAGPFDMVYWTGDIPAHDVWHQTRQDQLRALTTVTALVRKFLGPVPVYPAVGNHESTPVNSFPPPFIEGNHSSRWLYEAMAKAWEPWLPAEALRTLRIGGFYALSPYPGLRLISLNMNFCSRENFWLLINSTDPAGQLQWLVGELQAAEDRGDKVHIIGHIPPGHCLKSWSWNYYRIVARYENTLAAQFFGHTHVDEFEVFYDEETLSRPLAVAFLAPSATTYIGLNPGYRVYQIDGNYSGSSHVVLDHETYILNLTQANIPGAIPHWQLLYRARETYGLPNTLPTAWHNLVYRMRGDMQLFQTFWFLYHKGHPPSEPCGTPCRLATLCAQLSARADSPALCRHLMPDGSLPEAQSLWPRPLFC
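Fluorogenic HMU-PC substrate (9 uM final) is turned over by placental ASM in 60 min at 37 C after a 10 min compound preincubation. Reaction ended by alkaline stop (pH 10), with fluorescence read at 386/447 nm.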
HepG2 tox – kills HepG2 cells in TGF-b inhibitor counter-screen; 410,000 compounds, 0.76% hits; HepG2 CAGA-GFP viability, ATP luminescence, 18 h; AID 588856; Potency, µM (titrated, usually from 46.1 µM), most hits filed as cytotoxic
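HepG2 CAGA-GFP cells (1000/well, DMEM with 1% FBS) received compound, then TGF-beta at 500 pg/mL final, and were incubated 18 hours at 37 degrees C. Viability was read by CellTiter-Glo luminescence. Media-only wells were set as complete cell-killing and DMSO as no toxicity.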
TGFb SMAD3 inh – blocks TGF-b signaling; HepG2 CAGA-GFP TGF-b/SMAD3 reporter, GFP fluorescence, 18 h; TGF-beta stimulated, 500 pg/mL final; Potency, µM (titrated, usually from 46.1 µM), hits mostly inhibitors; 410,000 compounds, 1.2% hits; AID 588855; further: nearly all actives have a fitted effect of over 65% in size
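Cell-based qHTS in HEPG2 carrying a CAGA-GFP Smad reporter; compounds added before 500 pg/mL final TGF-beta, 18 h incubation at 37 degrees C, GFP fluorescence quantified per cell by imaging cytometry.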
IL1B secr inh – inhibitors of inflammasome signaling (IL-1 beta secretion); THP-1 LPS/ATP IL-1B secretion, AlphaLISA, 16 h; active compounds read low; activity change, % at 57.5 µM; 360,000 compounds, 4.7% hits; AID 743279; in the data active means activity change below about -50%; inconclusive means mostly about -30% to -49%
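THP-1 cells pretreated 1 hr with compounds (up to 57.5 uM final), then stimulated with LPS (250 ng/mL final) plus ATP (1.25 mM final); secreted IL-1B measured by AlphaLISA after 16 hr, decreased signal indicating inhibition.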
TDP1 cell noCPT – qHTS for Inhibitors of human tyrosyl-DNA phosphodiesterase 1 (TDP1): qHTS in cells in absence of CPT; DT40 Tdp1-/- hTDP1 cells, no CPT, ATP luminescence, 48 h; Potency, µM (titrated, usually from 46.2 µM), actives largely listed as inhibitors; 420,000 compounds, 15% hits; further: nearly all actives have a fitted effect of over 55% in size
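Cells were dispensed at 400 per well, compounds added by pin tool, plates incubated ≥48 hr at 37 °C, then CellTiter-Glo added for 30 min at room temperature before luminescence reading. Line: DT40 Tdp1-/- complemented with hTDP1; camptothecin omitted.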
Each line names hits and unclear results; the compound was inactive in the other large screens. An excerpt weighted towards active compounds, which were near 19% of everything screened. Unless noted, the call rests on the fitted dose curve; in most records, active means well fitted curve in the direction sought with a large enough effect; inconclusive means small, poorly fitted or top-dose-only effect, or another doubt; inactive means no such curve, though single readings can be large; an effect the other way counts as inactive or inconclusive.

CC(C)c1ccccc1NC(=S)NCC1(N(C)C)CCCCC1	none
Cc1c(C(=O)Nc2ccc(F)cc2)oc2ccc(S(=O)(=O)N3CCC4(CC3)OCCO4)cc12	DT40 TDP1 CPT 15.8µM, TDP1 cell noCPT 22.4µM
Cc1nc(CC(=O)Nc2ccc(C)c(C)c2)cs1	none (no result: S-ASM inh, IL1B secr inh)
CCC(C)C(NC(=O)c1ccccc1NC(=O)c1ccco1)C(=O)NNC(=O)c1ccc(OC)cc1 (stereo not drawn)	DT40 TDP1 CPT inconclusive
COc1ccc(N2CC(C(=O)N3CCC(c4nc5ccccc5[nH]4)CC3)CC2=O)cc1 (stereo not drawn)	none (no result: S-ASM inh)
CCOC(=O)c1c(C)nc2ccccc2c1-c1ccccc1	DT40 TDP1 CPT inconclusive, TDP1 cell noCPT 18.4µM
CCOC(=O)c1c(C)nc2ccc(Cl)cc2c1-c1ccccc1	TGFb SMAD3 inh inconclusive, TDP1 cell noCPT inconclusive
O=C(NC(=S)Nc1ccc(S(=O)(=O)N2CCCC2)cc1)C1CCC1	DT40 TDP1 CPT inconclusive, TDP1 cell noCPT 16µM
CCOc1ccccc1NC(=O)CSc1nc(=O)[nH]c2c1CCCC2	DT40 TDP1 CPT inconclusive, TDP1 cell noCPT inconclusive (no result: S-ASM inh, IL1B secr inh)
O=C(OCC(=O)N1CCN(C(=O)c2ccco2)CC1)c1ccccc1OCc1ccc(Cl)cc1	DT40 TDP1 CPT 16µM, TDP1 cell noCPT 23µM
Cc1cc(C(=O)Cn2nc(C(=O)O)c3ccccc3c2=O)c(C)n1CCc1ccc(Cl)cc1	DT40 TDP1 CPT 21µM, TGFb SMAD3 inh inconclusive, TDP1 cell noCPT inconclusive
COCCNC(=O)c1onc(CSc2cccc(OC)c2)c1C(=O)NCCOC	HepG2 tox 1µM
CCc1nc2ccc(C(=O)NCc3ccc(OC)cc3)cn2c1N(CC)CCN(C)C	none (no result: S-ASM inh)
COc1ccc(Cl)cc1CC1(C)C(=O)Nc2ccc(S(=O)(=O)NC3CCCCC3)cc21 (stereo not drawn)	DT40 TDP1 CPT 23.1µM, TGFb SMAD3 inh inconclusive, TDP1 cell noCPT inconclusive (no result: S-ASM inh)
COc1ccc(-c2noc(C(C)NC(=O)c3ccco3)n2)cc1OC (stereo not drawn)	none
CCCOc1ccc(C(=O)NNC(=S)NC(=O)c2ccco2)cc1	DT40 TDP1 CPT 3.26µM, TDP1 cell noCPT 2.91µM
Cc1ccccc1Cn1c2ccccc2c2cnn(CC(=O)NCCCN3CCN(C)CC3)c(=O)c21	DT40 TDP1 CPT inconclusive, IL1B secr inh inconclusive, TDP1 cell noCPT inconclusive
COc1ccc(NC(C)C(=O)N/N=C/c2ccccc2OCc2cccc(Br)c2)cc1 (stereo not drawn)	DT40 TDP1 CPT inconclusive, IL1B secr inh -64, TDP1 cell noCPT inconclusive
Cc1c(C(=O)Nc2ccc(Br)cc2F)oc2ccc(S(=O)(=O)N3CCC4(CC3)OCCO4)cc12	TDP1 cell noCPT inconclusive (no result: S-ASM inh, IL1B secr inh)
Cc1oc(-c2ccc(Cl)cc2)nc1CS(=O)CC(=O)NCCCN1CC(C)CC(C)C1 (stereo not drawn)	DT40 TDP1 CPT inconclusive, TGFb SMAD3 inh inconclusive, IL1B secr inh -70, TDP1 cell noCPT inconclusive
S=C(NC1CCCC1)N1CCN(c2ccc(Cl)cc2)CC1	IL1B secr inh inconclusive, TDP1 cell noCPT inconclusive
NS(=O)(=O)c1ccc(CCNC(=O)C2CCN(S(=O)(=O)c3ccc(Br)s3)CC2)cc1	none
CCC(c1nnnn1-c1ccc2c(c1)OCCO2)N1CCN(C/C=C/c2ccccc2)CC1 (stereo not drawn)	DT40 TDP1 CPT inconclusive, TGFb SMAD3 inh inconclusive, TDP1 cell noCPT 13µM (no result: S-ASM inh)
CCCN(C(=O)Cn1c(=O)oc2cc(Cl)ccc21)c1ccc(C(C)C)cc1	DT40 TDP1 CPT 21µM, TDP1 cell noCPT inconclusive (no result: S-ASM inh, IL1B secr inh)
CC1Cc2cc(S(=O)(=O)NCc3ccc(Cl)cc3)ccc2N1C(=O)C1CCC1 (stereo not drawn)	DT40 TDP1 CPT 23µM, TGFb SMAD3 inh inconclusive, TDP1 cell noCPT 13µM (no result: S-ASM inh, IL1B secr inh)
COc1ccc2c(c1)CC[C@@H]1[C@@H]2CC[C@]2(C)[C@@H](C(C)=O)C[C@@H]12	DT40 TDP1 CPT inconclusive, TDP1 cell noCPT inconclusive
COc1ccc(CC(=O)N2CCN(c3ccccn3)CC2)cc1OC	none
